The record followed here is PubChem BioAssay (EPA / NIEHS).

Read-out in assay [1]: Human Leukocyte Antigen - DR isotype (HLADR), HLA-DRA (gene 3122)
In words: BSK_3C_HLADR: BioMAP Diversity Plus: 3C Assay for Human Leukocyte Antigen - DR isotype (HLADR) Biomarker Activity (AID 2283019).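 As to outcome: ELISA of cell-surface HLA-DR on HUVEC 24 h after dosing.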 The note with it: primary human endothelial cells (HUVEC); actives raise or lower the signal. Put shortly: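 Endothelial cells from human umbilical vein are treated with test chemical; after 24 h, HLA-DR levels are measured by ELISA. Data are fitted in both directions using DMSO as the baseline.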

The nature of assay [2]: BSK_3C_Vis: BioMAP Diversity Plus: 3C Assay for Morphology Visualization (AID 2283025).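 Also: fitted both ways so gain or loss versus DMSO counts.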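 As to AC50: light microscopy image of cell morphology used as background control.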 The settings on record: primary human endothelial cells (HUVEC). The gist of the method: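 Chemicals were added to primary human umbilical vein endothelium, cells were incubated 24 h, and morphology was then visualized by light microscopy. Gain or loss of signal was fitted bidirectionally relative to DMSO.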

Read-out in assay [3]: Vascular endothelial growth factor receptor 2 (Homo sapiens) (UniProt P35968)
In words: BSK_4H_VEGFRII: BioMAP Diversity Plus: 4H Assay for Vascular endothelial growth factor receptor 2 (VEGFR2) Biomarker Activity (AID 2283031).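 As to AC50: cell-surface VEGFR2 protein level quantified by ELISA.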 The note with it: primary human endothelial cells (HUVEC); actives raise or lower the signal. Put shortly: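 VEGFRII levels on human vascular endothelial primary cells were determined by ELISA at 24 hours post-dosing, with gain- or loss-of-signal fitted against DMSO controls.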

Read-out in assay [4]: Transforming growth factor beta 1 (TGFb1), TGFB1 (gene 7040)
The experiment in a line: BSK_BE3C_TGFb1: BioMAP Diversity Plus: BE3C Assay for Transforming growth factor beta 1 (TGFb1) Biomarker Activity (AID 2283036). The note with it: primary human bronchial epithelial cells; actives raise or lower the signal. Put shortly:
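Primary human lung bronchial epithelial cells; compound exposure 24 h; TGF-b1 by ELISA; bidirectional fit, DMSO baseline. Parallel SRB total-protein staining for cytotoxicity.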

Read-out in assay [5]: Interleukin-8 (IL8), CXCL8 (gene 3576)
The experiment in a line: BSK_CASM3C_IL8: BioMAP Diversity Plus: CASM3C Assay for Interleukin-8 (IL8) Biomarker Activity (AID 2283042).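 Also: IL-8 protein level quantified by ELISA.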 The settings on record: primary human coronary artery smooth muscle cells; actives raise or lower the signal.

Read-out in assay [6]: Monokine induced gamma interferon (MIG), CXCL9 (gene 4283)
The experiment in a line: BSK_CASM3C_MIG: BioMAP Diversity Plus: CASM3C Assay for Monokine induced gamma interferon (MIG) Biomarker Activity (AID 2283048).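 Also: MIG protein level measured by ELISA.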 The settings on record: primary human coronary artery smooth muscle cells; actives raise or lower the signal.

Read-out in assay [7]: Intercellular Adhesion Molecule 1 (ICAM1), ICAM1 (gene 3383)
The experiment in a line: BSK_KF3CT_ICAM1: BioMAP Diversity Plus: KF3CT Assay for Intercellular Adhesion Molecule 1 (ICAM1) Biomarker Activity (AID 2283067). The settings on record: primary human keratinocytes with fibroblasts; actives raise or lower the signal. The gist of the method:
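Dose the keratinocyte/fibroblast co-culture, wait 24 h, measure ICAM-1 by ELISA, then fit increases or decreases against DMSO. Cytotoxicity is checked in parallel cultures by SRB total-protein staining.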

Read-out in assay [8]: Transforming growth factor beta 1 (TGFb1), TGFB1 (gene 7040)
In words: BSK_KF3CT_TGFb1: BioMAP Diversity Plus: KF3CT Assay for Transforming growth factor beta 1 (TGFb1) Biomarker Activity (AID 2283072). The note with it: primary human keratinocytes with fibroblasts; actives raise or lower the signal. Put shortly:
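Primary human skin cells (keratinocytes, foreskin fibroblasts) were co-cultured, exposed to test chemical and sampled at 24 h. TGF-b1 levels were measured by ELISA and fitted bidirectionally relative to DMSO.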

Read-out in assay [9]: C-C motif chemokine 2 (Homo sapiens) (UniProt P13500)
The experiment in a line: BSK_KF3CT_MCP1: BioMAP Diversity Plus: KF3CT Assay for Monocyte Chemoattractant Protein 1 (MCP1/CCL2) Biomarker Activity (AID 2283073). The settings on record: primary human keratinocytes with fibroblasts; actives raise or lower the signal. Put shortly:
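Keratinocytes and foreskin fibroblasts were co-cultured, dosed with chemical, and sampled 24 h later. MCP-1 was quantified by ELISA, and the endpoint was analyzed with bidirectional fitting using DMSO as negative control.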

Read-out in assay [10]: Vascular cell adhesion molecule 1 (VCAM1), VCAM1 (gene 7412)
In words: BSK_LPS_VCAM1: BioMAP Diversity Plus: LPS Assay for Vascular cell adhesion molecule 1 (VCAM1) Biomarker Activity (AID 2283086). The settings on record: primary human HUVEC with PBMC; actives raise or lower the signal. The gist of the method:
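HUVEC + PBMC co-culture, LPS system; compound 24 h; VCAM-1 by ELISA; bidirectional fit vs DMSO control; parallel SRB (0.1%, TCA-fixed, 560 nm) for cytotoxicity.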

Read-out in the next assay: CD40, CD40 (gene 958)
The experiment in a line: BSK_SAg_CD40: BioMAP Diversity Plus: SAg Assay for CD40 Biomarker Activity (AID 2283088). The note with it: primary human HUVEC with PBMC; actives raise or lower the signal. Put shortly: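 Fluorescence ELISA read-out of CD40 from umbilical vein endothelium plus peripheral blood mononuclear cells, sampled 24 h after dosing. Values come from bidirectional curve fitting with DMSO as baseline.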

The nature of assay [11]: BSK_SAg_PBMCCytotoxicity: PBMC Cytotoxicity Assessment in the BioMAP Diversity Plus: SAg Assay (AID 2283093).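 Also: PBMC viability measured as Alamar Blue reduction fluorescence at 546/580 nm; fitted both ways against DMSO so a hit may be loss or gain of signal.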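 As to AC50: PBMC superantigen activated with SEB plus TSST-1 one hour after compound addition.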 The note with it: primary human HUVEC with PBMC. The gist of the method: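 Compound added to 75,000 PBMC/well for 1 h; SEB and TSST-1 then added at 20 ng/mL final each; 90 h incubation; Alamar Blue 6 h; read 546/580 nm ex/em. Activity fitted bidirectionally relative to DMSO baseline.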

Read-out in assay [12]: Interleukin-8 (IL8), CXCL8 (gene 3576)
In words: BSK_SAg_IL8: BioMAP Diversity Plus: SAg Assay for Interleukin-8 (IL8) Biomarker Activity (AID 2283094). The note with it: primary human HUVEC with PBMC; actives raise or lower the signal. Put shortly:
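ELISA read-out of IL-8 in a primary human vascular co-culture (umbilical vein endothelium plus PBMC), taken 24 h after compound addition. Values derive from bidirectional fits against DMSO negative controls.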

Assay [13] is described as follows: BSK_SAg_SRB: Viability Assessment in the BioMAP Diversity Plus: SAg Assay (AID 2283096).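 Also: cells read one day after compound addition; hits may be either gain or loss of signal compared with DMSO.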 The settings on record: primary human HUVEC with PBMC. The gist of the method:
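Total protein by sulforhodamine B staining, 24 h after dosing, in HUVEC–PBMC co-culture; DMSO-referenced bidirectional fitting.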

Assay [14] is described as follows: BSK_BT_Bcell_Proliferation: Viability Assessment in the BioMAP Diversity Plus: BT Assay for B cell Proliferation (AID 2284227). The settings on record: primary human B cells with PBMC. Put shortly:
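Human B cells co-cultured with PBMC were dosed with test chemicals and relative cell number was quantified by SRB staining at 72 h. Cells were fixed in 10% TCA, stained with 0.1% SRB and read at 560 nm. Activity was fitted in the positive direction against DMSO.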

Read-out in assay [15]: Interleukin 6 (IL6), IL6 (gene 3569)
The experiment in a line: BSK_BT_xIL6: BioMAP Diversity Plus: BT Assay for Interleukin 6 (IL6) Biomarker Activity (AID 2284228). The note with it: primary human B cells with PBMC. Put shortly: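 Chemical added to human B cell/PBMC co-culture → 24 h → supernatant IL-6 by Luminex xMAP → fit vs DMSO baseline, upward direction.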

Read-out in assay [16]: Interleukin 17A (IL17A), IL17A (gene 3605)
The experiment in a line: BSK_BT_xIL17A: BioMAP Diversity Plus: BT Assay for Interleukin 17A (IL17A) Biomarker Activity (AID 2284229). The settings on record: primary human B cells with PBMC. The gist of the method: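 Chemicals were added to a human B cell and PBMC co-culture. After 24 h, secreted IL-17A was measured with Luminex xMAP. Curves were fitted in the positive direction, with DMSO wells as baseline.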

Read-out in assay [17]: Collagen IV, COL4A1 (gene 1282)
In words: BSK_MyoF_CollagenIV: BioMAP Diversity Plus: MyoF Assay for Collagen IV Biomarker Activity (AID 2284247). The note with it: primary human lung fibroblasts. The gist of the method:
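Steps: dose human lung fibroblasts; culture 24 h; quantify Collagen IV by ELISA; fit increase versus DMSO control. Parallel SRB total-protein staining (0.1% SRB after 10% TCA fixation, 560 nm) tracks overt cytotoxicity.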

Read-out in assay [18]: Urokinase-type plasminogen activator receptor (uPAR), PLAUR (gene 5329)
The experiment in a line: BSK_CASM3C_uPAR: BioMAP Diversity Plus: CASM3C Assay for Urokinase-type plasminogen activator receptor (uPAR) Biomarker Activity (AID 2283054).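 Also: cell-surface uPAR protein level quantified by ELISA.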 The note with it: primary human coronary artery smooth muscle cells; actives raise or lower the signal.

The nature of assay [19]: CCTE_Harrill_HTTr_CellCount_MCF7: CCTE's Cell Proliferation Assessment for the High-Throughput Transcriptomics (HTTr) Platform, Harrill Lab (AID 2284012; active = hit-call score of the fitted dose curve at least 0.9, where 1 is the maximum;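 also: cells exposed to compound for six hours; intended direction is loss of nuclei count meaning fewer cells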). The gist of the method: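 Chemicals in eight-point dilution series are added to MCF-7 cells for six hours, nuclei are stained with Hoechst and imaged, and per-well nuclei counts are fitted in both directions relative to DMSO controls.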

Each structure is given as a SMILES string. Inconclusive results are not listed. The source made the active and inactive calls. The calls were made as follows, unless noted: active = hit-call score of the fitted dose curve at least 0.9, where 1 is the maximum; inactive = score below 0.9.

The term AC50 denotes the midpoint of the concentration-response curve, whichever way the signal moves. Consider `CCC(C)c1cc([N+](=O)[O-])cc([N+](=O)[O-])c1OC(=O)C=C(C)C` (stereo unspecified), for which the AC50 was 5.85 µM (active) in [1]; 14.5 µM (active) in [2]; 8.71 µM (active) in assay [3]; 3.97 µM (active) in assay [4]; 9.2 µM (active) in assay [5]; 33 µM (active) in assay [6]. Moreover, the half-maximal activity concentration (AC50) was 25 µM (active) in assay [7]; 12.4 µM (active) in assay [8]; 36.7 µM (active) in [9]; 20 µM (active) in assay [10]; 7.96 µM (active) with CD40, CD40 (gene 958); 28.2 µM (active) in assay [11]. Besides, the AC50 is 15.3 µM (active) in assay [13]; 32.6 µM (active) in [14]; 20 µM (active) in assay [15]; 14.4 µM (active) in assay [16]; 12.3 µM (active) in [17]. In addition, in assay [12], the outcome was inactive.
In the case of `O=c1c2ccccc2c(=O)c2c1cc(Cl)c1[nH]c3c([nH]c12)c(Cl)cc1c(=O)c2ccccc2c(=O)c13`, the outcome in assay [1], in [2], in [3], in [4], in assay [5] and in assay [6] was inactive. The outcome in assay [18] was “inactive”; in assay [7] it was “inactive”; in [8] it was “inactive”; in [9], “inactive”; in assay [10], “inactive”; with CD40, CD40 (gene 958), “inactive”. For the same compound, the result in assay [11], in assay [12], in assay [13], in assay [14], in assay [15] and in [16] was inactive. Moreover, the result in [17] was inactive.
With `Nc1ccc(-c2ccc(N)c(N)c2)cc1N`, the result in assay [2], in [3], in assay [4], in assay [5], in assay [18] and in assay [9] was inactive. Also, the outcome with CD40, CD40 (gene 958) is “inactive”; in assay [11] it was “inactive”; in assay [12], “inactive”; in [13] it was “inactive”; in assay [14], “inactive”; in [15] it was “inactive”. The result in assay [16] and in [17] was inactive. For the same compound, the AC50 in assay [8] is 26.6 µM (active); in [10], 20 µM (active).
Regarding `CN(C)N`, in assay [19], the compound was classed as inactive.
As for `Nc1ccccc1`, in assay [19], the compound was called inactive.
On to `O=c1[nH]c(Cl)c(Cl)cc1Cl`, for which the result in [1], in [2], in assay [3], in [4], in assay [5] and in [6] was inactive. Further, the outcome in assay [18] was “inactive”; in [7], “inactive”; in [8], “inactive”; in assay [9], “inactive”; in assay [10], “inactive”; with CD40, CD40 (gene 958), “inactive”. Besides, the outcome in assay [11], in assay [12], in assay [13], in [19], in assay [14] and in assay [15] was inactive. The outcome in [16] and in assay [17] was inactive.
For the compound `CC(C)(C)C(=O)CCl`, the half-maximal activity concentration (AC50) was 20 µM (active) in [1], 20 µM (active) in assay [6], 24.3 µM (active) in [10] and 9.22 µM (active) in assay [11]. The outcome in [2], in assay [3], in assay [4], in [18], in assay [7] and in assay [8] was inactive. The outcome in [9] is “inactive”; with CD40, CD40 (gene 958), “inactive”; in [12], “inactive”; in [13] it was “inactive”; in assay [14], “inactive”; in [15], “inactive”. Also, the result in assay [16] and in assay [17] was inactive.
On to `[N-]=[N+]=CC(=O)OC[C@H](N)C(=O)O`, for which the result in assay [19] was inactive.
Consider `CC(C)(Cl)Cl`, for which the compound was classed as inactive in assay [19].
For the compound `CCCOC(=O)c1ccccc1C(=O)OCCC`, the AC50 in assay [1] was 7.06 µM (active); in [18], 5.19 µM (active). The result in assay [2], in [3], in assay [4], in assay [5], in assay [6] and in assay [7] was inactive. Besides, the outcome in assay [8] is “inactive”; in assay [9], “inactive”; in [10], “inactive”; in the assay with CD40, CD40 (gene 958), “inactive”; in [11], “inactive”; in assay [12] it was “inactive”. For the same compound, the result in assay [13], in assay [14], in assay [15], in [16] and in assay [17] was inactive.
For the compound `Oc1ccc(Cl)cc1`, in assay [19], the result was inactive.
Turning to `C[C@]12CCC(=O)C(O)=C1CC[C@@H]1[C@@H]2CC[C@]2(C)C(=O)CC[C@@H]12`, the compound was called inactive in assay [19].
